Assay results reported in PubChem BioAssay AID1347165 (National Center for Advancing Translational Sciences (NCATS), 2019).
Among all 220,000 compounds or so, about 5,700 (2.6%) were called active. Roughly 18% stayed inconclusive and do not appear here. Calls come from the whole dose curve; as a rule, active = well fitted inhibition curve with a large enough effect; inconclusive = small, poorly fitted or top-dose-only effect; inactive = no such curve, though single readings can be large or run the other way. The full list was thinned out, with actives kept by preference.

Each compound was assayed against Lysine-specific demethylase 5B (Homo sapiens) (UniProt Q9UGL1) (assay: Primary screen for KDM5B Histone Demethylases FDH-coupled qHTS). Conditions: FDH-coupled NADH fluorescence (FDH is formaldehyde dehydrogenase); series mostly up to 57.7 µM; activity change, negative = inhibition: at the top concentration.
In short: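 Inhibition is measured as reduced NADH fluorescence generation from FDH coupling to formaldehyde release. Truncated KDM5BΔAP at 200 nM final acts on H3K4me3 peptide (12.5 µM in substrate mix) in pH 7.5 HEPES buffer with Tween-20, 30 min, room temperature.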
Note: nearly all actives have a fitted effect of over 70% in size.
Potency is the fitted concentration of half-maximal effect.
Throughout, for activity change, negative = inhibition: 0% is about no effect.

Lysine-specific demethylase 5B (Homo sapiens), sequence (Q9UGL1 whole entry, looked up, the tested form may be a part): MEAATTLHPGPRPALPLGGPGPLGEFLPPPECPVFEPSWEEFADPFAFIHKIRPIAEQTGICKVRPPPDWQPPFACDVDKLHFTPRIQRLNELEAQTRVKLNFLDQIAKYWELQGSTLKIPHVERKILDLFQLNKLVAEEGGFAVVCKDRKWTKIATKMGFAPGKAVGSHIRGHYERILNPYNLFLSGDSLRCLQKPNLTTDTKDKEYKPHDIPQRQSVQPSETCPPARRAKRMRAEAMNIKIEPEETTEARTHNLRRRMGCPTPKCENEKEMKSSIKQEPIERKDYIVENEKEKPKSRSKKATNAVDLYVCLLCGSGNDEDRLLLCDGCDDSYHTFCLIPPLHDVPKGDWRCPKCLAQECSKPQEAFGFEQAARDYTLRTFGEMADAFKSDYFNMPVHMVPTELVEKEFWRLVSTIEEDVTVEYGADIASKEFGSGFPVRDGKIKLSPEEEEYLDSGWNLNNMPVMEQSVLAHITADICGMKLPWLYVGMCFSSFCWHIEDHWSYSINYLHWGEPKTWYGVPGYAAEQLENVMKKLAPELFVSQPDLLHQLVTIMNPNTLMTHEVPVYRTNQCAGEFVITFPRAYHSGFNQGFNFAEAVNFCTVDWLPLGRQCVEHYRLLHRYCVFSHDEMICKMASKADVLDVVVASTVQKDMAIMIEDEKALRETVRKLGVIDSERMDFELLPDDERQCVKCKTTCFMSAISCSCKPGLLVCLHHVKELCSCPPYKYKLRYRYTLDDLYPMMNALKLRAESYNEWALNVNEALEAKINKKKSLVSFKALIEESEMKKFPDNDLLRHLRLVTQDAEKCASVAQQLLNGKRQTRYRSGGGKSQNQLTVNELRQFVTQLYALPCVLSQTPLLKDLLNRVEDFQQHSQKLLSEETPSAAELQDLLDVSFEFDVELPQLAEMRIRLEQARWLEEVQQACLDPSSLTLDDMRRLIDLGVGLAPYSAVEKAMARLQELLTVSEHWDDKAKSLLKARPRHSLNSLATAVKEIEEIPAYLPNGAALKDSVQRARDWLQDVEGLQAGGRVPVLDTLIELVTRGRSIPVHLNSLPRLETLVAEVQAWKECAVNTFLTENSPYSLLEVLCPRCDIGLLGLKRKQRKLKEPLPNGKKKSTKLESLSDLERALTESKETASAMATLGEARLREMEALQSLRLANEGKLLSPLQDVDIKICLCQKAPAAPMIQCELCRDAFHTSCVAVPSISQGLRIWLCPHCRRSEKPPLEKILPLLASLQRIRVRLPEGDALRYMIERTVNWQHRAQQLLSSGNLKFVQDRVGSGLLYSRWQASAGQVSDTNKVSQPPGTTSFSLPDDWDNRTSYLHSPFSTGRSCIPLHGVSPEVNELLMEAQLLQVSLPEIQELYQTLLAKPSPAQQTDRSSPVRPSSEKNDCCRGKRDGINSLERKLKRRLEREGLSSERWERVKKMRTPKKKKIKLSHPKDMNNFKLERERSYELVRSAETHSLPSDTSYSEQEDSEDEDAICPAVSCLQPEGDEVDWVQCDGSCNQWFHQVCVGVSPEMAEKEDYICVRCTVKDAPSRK

Activity change, negative = inhibition, inactive:
CCOc1ccc(C(=O)Nc2ccc3oc(C)nc3c2)cc1OCC -8.51%
CCOC(=O)CN1C(=O)C2(CC(=O)Nc3[nH]ncc32)c2ccccc21 (centres undefined) 5%
CCNC(=O)NC(=O)CN1CCCC(c2nc3ccccc3o2)C1 (centres undefined) 2.2%
COc1ccc(NC(=O)CSc2nccn2-c2cccc(C(F)(F)F)c2)cc1 2.82%
CNC(=O)C(C)(C)N1CCC[C@H]1C(=O)N(C)Cc1ccccc1 10.2% [at 86.2 µM]
O=C(CC(NC(=O)c1ccccc1)c1ccccc1)NCc1cccs1 (centres undefined) 16.9%
CCOC(=O)c1ccc(NC(=O)Cn2c(=O)cc(C)c3c(C)nn(-c4cccc(F)c4)c32)cc1 2.81%
COc1ccc(CNC(=O)NCC(=O)N2CCCCCCNC(=O)CC2c2ccccc2)cc1 (centres undefined) 10.8%
CC(C)OCCC(=O)N1CCCC(CN2CCN(c3ccccn3)CC2)C1 (centres undefined) 8.81%
CCc1c(C)sc(NC(=O)C(CC)CC)c1C#N -13.5%
COc1ccc(C(=O)N[C@H](C(=O)NCc2ccccc2)C(C)C)cc1 10%
CN(C(=O)Cn1nc(Cc2cccnc2)c2ccccc2c1=O)c1ccccc1Cl 4.77%
CN(C)C(=O)c1cccnc1OC1CCN(C(=O)Cc2ccc(Cl)cc2)C1 (centres undefined) -17.9%
CCC(=O)c1ccc(OC(=O)c2nn(C(C)C)c(=O)c3ccccc23)cc1 7.72%
CCn1ccc2cc(S(=O)(=O)N3CCC(C(=O)NCC4CCCO4)CC3)ccc21 (centres undefined) 24.8%
Oc1ccccc1CN1C[C@H](O)C[C@H]1c1nc(Cc2ccc(F)cc2Cl)no1 7.24% [at 86.2 µM]
COc1ccc(C(=O)N2CCCC3(C2)C(=NC2CCCC2)NC(=O)N3c2cc(F)cc(F)c2)cc1 (centres undefined) 4.12% [at 115 µM]
COC(=O)CC1c2cc(OC)c(OC)cc2CCN1Cc1nc(CC(C)C)no1 (centres undefined) -7.43%
CCN(CC)Cc1cnc2c(C(=O)NCc3ccsc3)cnn2c1 -24.5%
N#Cc1cccc(C2CCN(C(=O)C3CCN(C(=O)C4CC4)CC3)CC2)c1 -1.85%
Cc1ccc(-c2cc(N3CCCN(C(=O)c4nn(C)c5ccccc45)CC3)n[nH]2)cc1C -17.1%
Cc1cc(C)n(CC(=O)N2CCC3(CC2)NCCc2c3[nH]c3ccccc23)n1 -19.4%
Cc1cc(Nc2ccccc2)n2nc(Cc3ccc(Cl)cc3)nc2n1 19.8%
O=S(=O)(c1ccc(Cl)cc1)c1nc(-c2ccco2)oc1N1CCCCC1 -11.1%
CN=c1scc(-c2cccs2)n1/N=C/c1cccs1 4.26%
COc1ccccc1C(=O)N1CCC(n2cnnc2C2CC2)CC1 -11.8%
CC1CCCC(NC(=O)c2ccccc2)C1C (centres undefined) 18.6%
CC(=O)N1CCN(C(=O)c2ccc3c(ccn3C)c2)CC1 -2.69%
CCCn1c(NC(=O)CCOc2ccccc2)nc2ccccc21 8.15%
Cc1ccc(NC(=O)c2ccc(F)cc2Cl)nc1 -6.56%
Cc1cn2nc(C(=O)NCC(C)c3ccccc3)cc2c(N2CCCC2)n1 (centres undefined) -1660%
Cc1noc(-c2cccc(OC3CN(C(=O)NCCc4ccccc4)C3)c2)n1 11.7%
Cc1ccc(-c2nc(C3CC(=O)N(c4ccc(Cl)cc4)C3)no2)cc1C (centres undefined) -7.68%
COC(=O)CNC(=O)CNC(=O)c1nn(-c2ccc(OC)cc2)c(=O)c2ccccc12 -5.61%
COc1ccc(CN(C)C(=O)c2nn(C)c(=O)c3ccccc23)cc1F -16.1%
O=C(COC(=O)c1cc2ccccc2[nH]1)NCc1ccc(F)cc1 -15.2%
COc1cccc(CNC(=O)N2CCN(Cc3ccc(Br)s3)CC2)c1 1.67%
Cc1c(Cl)cccc1NC(=S)NCCSc1ccc(Cl)cc1 -3.71%
Cc1cccc(C)c1OCC(O)Cn1cnc2c(cnn2-c2ccc(F)cc2)c1=O (centres undefined) 5.4%
CN(Cc1ccc(F)cc1)C(=O)NCc1ccccn1 21.6%
Cc1c(-c2ccccc2)oc2c(C(=O)N3CCN(C(=O)c4ccccc4)CC3)cccc2c1=O -12.4%
Cc1cccc(NC(=O)Nc2ccc(OCc3ccccc3)cc2)n1 30.5%
O=C(CCOc1ccc(Cl)cc1)N1CCC(c2nnc3n2CCC3)CC1 -10.3%
CC1(C)CC(=O)C/C(=N/NC(=O)c2ccccc2Br)C1 12.7%
CCC(C)C(NC(=O)NCc1ccc(C)cc1)C(=O)O (centres undefined) 23.5%
COc1ccccc1CC(=O)N1CCc2c(nc3cc(-c4ccccc4Cl)[nH]n3c2=O)C1 -22.7%
O=C(Nc1cccc(S(=O)(=O)N2CCCC2)c1)c1cccc2cccnc12 -3.61%
COc1ccc(CC(=O)Nc2ccc(C(=O)NC(C)(C)C)cc2)cc1 5.55%
Cc1cccc(C)c1NC(=O)CSc1nc(C)c(C)o1 19.2%
Cc1sc(NCCC(C)C)nc1-c1ccc(NS(C)(=O)=O)cc1 -7.19%
Cn1nccc1C(=O)NC1CCCN(c2cc(-c3ccc(F)cc3)[nH]n2)C1 (centres undefined) -17.7%
CCOc1ccccc1NC(=O)Cn1nnc(C(=O)NCc2cccs2)c1N 6.8%
Cc1cnc(CCNC(=O)c2ccco2)n1C1CCC1 -24%
CC(C)CNC(=O)NCC1Cn2cccc2C(=O)N1Cc1ccccc1 (centres undefined) -2.01%
COc1ccc(-c2noc(CCC(=O)Nc3ccn(C)n3)n2)cc1 -1.76%
Cc1cnc(C(=O)N(C)Cc2ccc(Cl)s2)cn1 6.09%
CCCn1c(CN2CCCCC2)nc2cc(NC(=O)c3cc(OC)c(OC)c(OC)c3)ccc21 5.88%
COC(=O)CC(NC(=O)c1nn(C)c(=O)c2ccccc12)c1ccccc1 (centres undefined) 23.1%
O=C(OCc1ccc(F)cc1)c1cnc2ccccc2n1 -22.5%
CCOC(=O)N1CCC(NC(=O)CS(=O)Cc2nc(-c3ccccc3F)oc2C)CC1 (centres undefined) 4.01%
Cc1cccc(NC(CNS(=O)(=O)c2ccccc2)c2ccccc2)c1 (centres undefined) -32.1%
CC(NC(=O)CNC(=O)c1ccc(N2CCCC2=O)cc1)c1ccccc1Br (centres undefined) -11.8%
Cc1cc(Nc2cccc(Cl)c2)n2nc(Cc3ccccc3)nc2n1 -9.46%
O=C(O)CSCc1cccnc1 -4.43%
Cn1nc(CC(=O)Nc2cccc(Cl)c2)c2ccccc2c1=O -6.18%
CCc1c(C(=O)Nc2ccc3nc(C)sc3c2)cnn1-c1ccc(OC)nn1 -12.8%
COc1ccc(OC2CCN(C(C)=O)CC2)c(C(=O)NCc2snnc2C)c1 5.6%
CC(C)n1cnnc1CC1CCN(C(=O)CCCc2ccccc2)C1 (centres undefined) -17.5%
O=C(CSc1ncccn1)c1ccc(F)cc1 -6.11%
COc1ccccc1CNC(=O)c1nn(C)c(=O)c2ccccc12 6.64%
O=C(c1cc(Cl)cc(Cl)c1)N1CCN(C(=O)c2cc(Cl)ccc2F)CC1 24%
CCNC(=O)NC(=O)CSc1nc(-c2ccco2)nc2ccccc12 -20.4%
COc1ccc(C(=O)N2CCc3nc(C(C)C)nc(-c4ccc(Cl)cc4)c3CC2)cc1 -3.56% [at 115 µM]
CCOC(=O)C1CCN(CCC(=O)Nc2cc(OC)cc(OC)c2)CC1 -4.23%
Nc1cc(OCC(F)(F)F)cc(OCC(F)(F)C(F)F)c1 8.06%
CC(c1nc2ccccc2s1)N(C)C(=O)c1cccc(S(=O)(=O)Nc2ccc(Cl)cc2)c1 (centres undefined) 5.35%
Cc1nn(CC(=O)NC(C)(C)C)c(C)c1S(=O)(=O)N1CCCC(C(=O)N2CCC(C)CC2)C1 (centres undefined) 16.9%
Cn1c(=O)[nH]c(=O)c2c1nc(N1CCC(Cc3ccccc3)CC1)n2CCCc1ccccc1 10.3%
CC(CC#N)NC(=O)c1cc2ccccc2cc1NC(=O)OC(C)(C)C (centres undefined) 40.3%
CCOc1ccc(CC(=O)N2CCC(Cc3nc(-c4cnccn4)no3)CC2)cc1 14.8%
CC1=NS(=O)(=O)N(Cc2ccccc2)C=C1C(=O)OCc1noc(C)n1 2.43%
O=C(c1cc(-c2ccc(Cl)s2)nc2ccccc12)N1CCOCC1 -666%
O=C(NCc1nnc2ccccn12)C1NCCc2[nH]cnc21 (centres undefined) 0.217%
CCc1cccc(-n2c(SCc3nc4ccccc4o3)nnc2N2CCOCC2)c1 -1.04%

Potency, active:
O=C(NCc1ccccn1)c1ccc2nccn2c1 31.6 µM
CNC(=O)CCN(C)c1nccc(-c2ccc(C)nc2C)n1 25.1 µM
CN(CCc1cn[nH]c1)c1ccc(-c2nc(-c3ccccc3F)no2)cn1 28.2 µM
CCOc1c(OC)cccc1-c1nc2ccc(-c3ccc(OC)c(OC)c3OC)cc2o1 12.6 µM
COc1ccc(-c2ccnc3nc(CC(C)C)nn23)c(F)c1 28.2 µM
Cn1ncc2c(C(=O)NCc3cccnc3)cc(C(C)(C)C)nc21 100 µM
Cc1cccc(-c2nc3cnccn3c2NCCC(=O)N2CCCCCC2)c1 28.2 µM
O=C1NCCN(Cc2ccccc2)C1CC(=O)N1CCN(c2ccccc2)CC1 (centres undefined) 20 µM
COc1cc(-c2ccnc3nc(C4CC4)nn23)cc(OC)c1OC 17.8 µM
COc1nccnc1NC1CCN(C(=O)CCc2ccccc2)CC1 25.1 µM
COc1ccc(-c2cc3nc4c(c(=O)n3[nH]2)CCN(C(=O)c2ccccc2C)C4)cc1 20 µM
Cn1cc([C@@H](NC(=O)CCc2cn3ccccc3n2)C2CC(O)C2)cn1 (some centres undefined) 31.6 µM
COc1cccc(-c2ccnc3nc(Cc4cc(F)cc(F)c4)nn23)c1 25.1 µM
O=C(c1cccc2[nH]ccc12)N1CCC2(CC1)N=C(c1cccc(Br)c1)NO2 28.2 µM
Cc1ccc(C(=O)N2CCC3(CC2)CC(=O)c2ccccc2O3)cc1 25.1 µM
Nc1nc2c(s1)C(c1ccccc1)CC(=O)N2 (centres undefined) 28.2 µM
COC(=O)c1cccc(NC(=O)N2CCc3c(nc4cc(-c5ccccc5)[nH]n4c3=O)C2)c1 11.2 µM
CN1CCC(N2CC[C@H](c3nc4ccccc4s3)C2)CC1 28.2 µM
Cc1ccc(NC(=O)c2cc3n(n2)CC(c2ccc4c(c2)OCO4)OC3)cc1C (centres undefined) 35.5 µM
O=C(c1ccc2nccn2c1)N1CCOCC1 100 µM
